Drawing on ChEMBL document CHEMBL3433997, “St. Jude Leishmania screening dataset” (2016), this text covers inhibition for 37 compounds.

As a reminder, the inhibition is the drop in the measured response relative to a control, in per cent.

Assay type in all cases: functional
Assay [1] has as its target Solute carrier family 2, facilitated glucose transporter member 1 (Homo sapiens) (UniProt P11166). Put plainly: ST_JUDE_LEISH: Cytotoxicity at 2uM final concentration against transgenic Leishmania Mexicana promastigotes LmGLUT1 that are glucose transport deficient and complemented with the human glucose transporter GLUT1. Activity is measured by DNA content using SYBR green in vitro.

For assay [2], the target named is Hexose transporter 1 (Plasmodium falciparum) (UniProt O97467). Briefly: ST_JUDE_LEISH: Cytotoxicity at 2uM final concentration against transgenic Leishmania Mexicana promastigotes LmPfHT that are glucose transport deficient and complemented with the Plasmodium falciparum hexose transporter. Activity is measured by DNA content using SYBR green in vitro.
Assay [3] has as its target Glucose transporter (Leishmania mexicana) (UniProt O61059). Briefly: ST_JUDE_LEISH: Cytotoxicity at 2uM final concentration against transgenic Leishmania Mexicana promastigotes LmGT2 that are glucose transport deficient and complemented with the L. Mexicana glucose transporter 2. Activity is measured by DNA content using SYBR green in vitro.

Solute carrier family 2, facilitated glucose transporter member 1 (Homo sapiens), sequence (P11166 whole entry): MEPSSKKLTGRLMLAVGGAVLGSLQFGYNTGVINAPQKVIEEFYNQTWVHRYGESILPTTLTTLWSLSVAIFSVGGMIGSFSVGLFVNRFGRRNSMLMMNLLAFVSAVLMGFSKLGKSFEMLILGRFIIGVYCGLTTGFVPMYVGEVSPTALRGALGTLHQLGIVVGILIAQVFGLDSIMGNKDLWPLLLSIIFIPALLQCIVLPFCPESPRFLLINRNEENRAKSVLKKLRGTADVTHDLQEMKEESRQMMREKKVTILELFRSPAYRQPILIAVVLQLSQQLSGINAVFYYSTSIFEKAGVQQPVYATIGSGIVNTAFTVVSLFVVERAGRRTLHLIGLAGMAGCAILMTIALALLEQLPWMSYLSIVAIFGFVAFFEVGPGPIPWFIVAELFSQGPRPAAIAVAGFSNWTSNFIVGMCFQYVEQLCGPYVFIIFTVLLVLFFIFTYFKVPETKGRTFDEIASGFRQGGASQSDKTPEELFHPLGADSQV

In the case of `O=C(NCC1CCN(Cc2cccc(F)c2)C1)c1cc(-c2cccc(C(F)(F)F)c2)cs1` (stereo unspecified), the inhibition in assay [1] was -1.66%; in assay [2], -2.49%; in assay [3] it was 2.59%.

As for `Clc1ccc2c(NCCc3ccccn3)ccnc2c1`, the inhibition in assay [1] came out at 6.58%; in assay [2], 6.15%; in assay [3] it was 6.87%.

Take `O=C(Nc1ccc(C(F)(F)F)cc1)c1ccc(S(=O)(=O)NC2CCCN(CC3CCCCC3)C2)cc1` (stereo unspecified): the inhibition in assay [1] is 6.6%; in assay [2], 4.53%; in assay [3], 4.45%.

As to `CS(=O)(=O)c1ccc(CNCc2ccc(-c3ccc(-c4nc5cc(F)ccc5[nH]4)s3)cc2)cc1`, the inhibition is 11.6% in assay [1], 10.9% in assay [2] and 8.75% in assay [3].

As for `CCC1CN2CCc3c([nH]c4ccccc34)C2CC1CC1NCCc2cc(OC)c(OC)cc21` (stereo unspecified), the inhibition in assay [1] was 1.68%; in assay [2], 4.6%; in assay [3] it was 0.99%.

Turning to `C=CCc1cc(C2CCN(CCCCNC(=O)c3ccc(-c4ccc(C#N)cc4)cc3)CC2)c(OCC(N)=O)c2c1CCCC2`, the inhibition in assay [1] amounted to 0.81%; in assay [2], 2.67%; in assay [3] it was 3.22%.

For `CCN(CC)CCN(Cc1ccc(-c2ccc(C(F)(F)F)cc2)cc1)C(=O)Cn1c(CCc2cccc(F)c2F)nc(=O)c2cc(F)ccc21`, the inhibition in assay [1] came to 4.48%; in assay [2], 2.96%; in assay [3] it was 4.5%.

Take `Clc1ccc(CCNCCCCCCNCCc2ccc3c(c2)OCO3)cc1`: the values for the inhibition in assay [1], in assay [2] and in assay [3] were 8.05%, 8.53% and 7.21%, respectively.

Consider `O=C(Nc1ccccc1F)N(CCCn1ccnc1)Cc1csc(-c2ccc(CNCc3ccccc3)cc2)n1`, for which the inhibition was -0.67% in assay [1], 0.06% in assay [2] and 3.14% in assay [3].

Turning to `COc1ccc2nccc([C@@H](O)CN3CCC(NCc4cc5ccccc5s4)CC3)c2c1`, the inhibition in assay [1] is 5.41%; in assay [2], 10.3%; in assay [3], 0.03%.

As for `Oc1ccc(CCNCCCCCCNCCc2ccc(-c3ccccc3)cc2)cc1O`, the inhibition is 1.33% in assay [1], 1.69% in assay [2] and 1.57% in assay [3].

For the compound `O=C(/C=C/c1ccc(Cl)c(Cl)c1)NCCCCCCN1CCN(C(=O)Nc2cc(Cl)nc(Cl)c2)CC1`, the inhibition in assay [1] was determined as 2.96%; in assay [2], 2.93%; in assay [3] it was 2.49%.

In the case of `CC(C)CCn1c(Sc2ccc(C#N)c([N+](=O)[O-])c2)nnc1-c1ccccc1Cl`, the inhibition was 4.86% in assay [1], 3.76% in assay [2] and 1.46% in assay [3].

With `O=C(Nc1ccc(-c2cccc(-c3nc4ccccc4[nH]3)c2)cc1)Nc1ccc(F)c(F)c1F`, the inhibition in assay [1] is 0.73%; in assay [2], -0.07%; in assay [3] it was 0.32%.

With `CN(C)Cc1cccc2nc(-c3csc(Cc4cc(Cl)ccc4OCc4ccccc4)n3)[nH]c12`, the inhibition worked out at 6.3% in assay [1], 3.36% in assay [2] and 1.88% in assay [3].

On to `CC(C)(C)c1ccc(-c2ccccc2CNC(=O)c2cccc(O)c2)cc1`, for which the inhibition was determined as 6.97% in assay [1], 6.5% in assay [2] and 7.1% in assay [3].

In the case of `COc1ccccc1-n1c(SCC(=O)Nc2ccccc2F)nc2cccnc21`, the figures for the inhibition in assay [1], in assay [2] and in assay [3] were 2.95%, 1.38% and 2.25%, respectively.

Take `O=C(/C=C/c1ccc(Cl)c(Cl)c1)N1CCN(C(=O)Nc2cccc(C(F)(F)F)c2)CC1`: the inhibition amounted to 5.23% in assay [1], 4.67% in assay [2] and 2.79% in assay [3].

Turning to `Cn1nccc1C(=O)NCCNCc1ccc(-c2ccc(-c3nc4cc(F)ccc4[nH]3)cc2)cc1`, the inhibition in assay [1] came to 1.91%; in assay [2], 4.48%; in assay [3], 5.68%.

As for `COc1ccc(C2SCC(=O)N2CCc2ccc(OC)c(OC)c2)cc1` (stereo unspecified), the results for the inhibition in assay [1], in assay [2] and in assay [3] were 2.35%, 1.37% and 2.36%, respectively.

Turning to `CCOc1c(Cl)cc(Cl)cc1CNCCCNc1nc2ccccc2[nH]1`, the inhibition in assay [1] was determined as 1.3%; in assay [2] it was 6.95%; in assay [3] it was 4.33%.

As for `O=C(Nc1cccc(CN2CCCN(Cc3ncc[nH]3)CC2)c1)c1ccc(Cl)c(Cl)c1`, the results for the inhibition in assay [1], in assay [2] and in assay [3] were 2.9%, 3.94% and 5.79%, respectively.

As for `COc1cc(C2CCCCC2)c(OC)cc1CC1c2cc(O)c(Cl)cc2CCN1C` (stereo unspecified), the inhibition in assay [1] is 3.83%; in assay [2] it was -0.22%; in assay [3] it was 12.9%.

Consider `Cc1cc(NC(=O)Nc2ccc3nccc(N4CCN(C)CC4)c3c2)ccc1Br`, for which the inhibition in assay [1] is -0.1%; in assay [2], 1.48%; in assay [3] it was 1.15%.

For `Cc1ccccc1C1CCN(C2CCC(NC(=O)/C=C/c3ccccc3C(F)(F)F)CC2)CC1` (stereo unspecified), the inhibition is 3.47% in assay [1], -0.14% in assay [2] and 4.39% in assay [3].

In the case of `CN(C)c1cccc2c1nc(-c1ccc3c(c1)CCO3)n2CCNCc1ccccc1`, the values for the inhibition in assay [1], in assay [2] and in assay [3] were 11.7%, 8.56% and 5.57%, respectively.

Turning to `N=C(N)NC(=O)Nc1cc(Br)c(Cl)c(Br)c1`, the inhibition in assay [1] is -0.91%; in assay [2], -1.3%; in assay [3], -1.76%.

As to `c1cncc(Oc2ccc(Nc3ccnc4cc(-c5cccc(CN6CCCCC6)c5)ccc34)cc2)c1`, the inhibition in assay [1] came out at 3.68%; in assay [2], 2.51%; in assay [3], 2.68%.

Take `CN(Cc1ccc(NC(=O)CCC2CCN(C(=O)/C=C/c3ccc(Cl)c(Cl)c3)CC2)cc1)C1CCOCC1`: the figures for the inhibition in assay [1], in assay [2] and in assay [3] were 4.84%, 5.1% and -1.91%, respectively.

Turning to `Cc1cc(F)ccc1[C@H]1CNCCN1C(=O)N(C)[C@@H](C)c1cc(C(F)(F)F)cc(C(F)(F)F)c1`, the inhibition was -0.55% in assay [1], -0.16% in assay [2] and -2.72% in assay [3].

On to `CC(C)c1ccc(Cn2cc(-c3ccncc3)c3cc(OCc4ccccc4)ccc32)cc1`, for which the inhibition was 0.76% in assay [1], 0.58% in assay [2] and 2.49% in assay [3].

As for `O=C(Nc1cc(F)cc(F)c1)N1CCOC(CCN2CCC(c3ccccc3)CC2)(c2ccc(Cl)c(Cl)c2)C1` (stereo unspecified), the inhibition came out at 4.27% in assay [1], 2.5% in assay [2] and 2.87% in assay [3].

With `O=C(N[C@@H](Cc1ccccc1)C(=O)NC1CCCc2ccccc21)c1ccc(O)c(-c2ccc(Cl)c(Cl)c2)c1` (stereo partly specified), the inhibition was 0.59% in assay [1], 0.41% in assay [2] and -0.1% in assay [3].

In the case of `O=C(Nc1ccc(Cn2ncc(N3CCCNCC3)c(Cl)c2=O)cc1)Nc1ccc(C(F)(F)F)cc1`, the inhibition in assay [1] was 3.47%; in assay [2] it was 4.5%; in assay [3], -0.44%.

Take `Nc1cc(-c2cc3c(OCc4ccccc4)cccc3[nH]2)ccn1`: the inhibition was found to be 1.13% in assay [1], 4.32% in assay [2] and 1.6% in assay [3].

Consider `CC(C)(C)c1ccc(C(=O)NC2CCC(CCN3CCc4ccc(S(C)(=O)=O)cc4CC3)CC2)cc1C(F)(F)F` (stereo unspecified), for which the values for the inhibition in assay [1], in assay [2] and in assay [3] were 1.87%, 2.06% and 6.75%, respectively.

For the compound `CC1(C)N=C(N)N=C(N)N1OCCCOc1cc(Cl)c(Cl)cc1Cl`, the values for the inhibition in assay [1], in assay [2] and in assay [3] were 3.4%, 4.05% and 2.71%, respectively.
